Screening data deposited in PubChem by National Center for Advancing Translational Sciences (NCATS).
Pol beta inh = blocks human DNA polymerase beta activity; P06746; 340,000 tested, 1.3% active; Pol beta primer extension/strand displacement, fluorescence kinetic; Potency, µM (doses to about 114 µM), inactives show top-dose activity change, negative = inhibition, most hits filed as inhibitors; further: potency means the concentration at half of the fitted maximal effect; on the % scale 0 is the no-effect control and ±100 the full control effect
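10 nM enzyme + cpd, 15 min RT; start with substrate 50 nM final; read 0 min and after 10 min RT. Corrected, normalized data; 4-parameter Hill curve fit.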
FEN1 inhibitor = inhibitors of human flap endonuclease 1 | AID 588795 | 390,000 tested, 0.35% active | Potency, µM (doses to about 114 µM), for the others: at the top dose activity change, negative = inhibition, hits mostly inhibitors | P39748 | Recombinant FEN1 flap cleavage, fluorescence, 15 min; further: potency means the concentration at half of the fitted maximal effect; on the % scale 0 is the no-effect control and ±100 the full control effect; nearly all actives have a fitted effect of over 65% in size
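Quantitative HTS format: each compound was titrated, incubated with 10 nM nuclease for 15 min at room temperature, then challenged with flap substrate at 50 nM final. Signal change over 15 min gave concentration–effect curves.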
Tb PGK inh = blocks T. brucei phosphoglycerate kinase; 380,000 tested, 0.043% active; AID 602233; PGK/GAPDH coupled, Kinase-Glo luminescence, 60 min; Potency, µM (top dose mostly 57.5 µM), for the others: top-dose activity change, negative = inhibition, hits mostly inhibitors; further: potency means the concentration at half of the fitted maximal effect; on the % scale 0 is the no-effect control and ±100 the full control effect; nearly all actives have a fitted effect of over 60% in size
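Luminescent ATP detection (Kinase-Glo Plus) follows a 60-minute room-temperature incubation, with wells lacking PGK as controls. Buffer: 100 mM TEA (pH 7.6), 5 mM MgCl2, 0.01% Tween-20. Coupling enzyme GAPDH (100 nM final) supplies unstable 1,3-BPG in-well.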
Pol eta inh-1 = blocks human DNA polymerase eta activity; Q9Y253; recombinant Pol eta, fluorescent DNA replication assay; Potency, µM (series often up to 114 µM), for inactives: at the highest dose activity change, negative = inhibition, actives largely listed as inhibitors; 390,000 tested, 1.2% active; further: potency means the concentration at half of the fitted maximal effect; on the % scale 0 is the no-effect control and ±100 the full control effect
Target sequence (Q9Y253 whole entry, looked up): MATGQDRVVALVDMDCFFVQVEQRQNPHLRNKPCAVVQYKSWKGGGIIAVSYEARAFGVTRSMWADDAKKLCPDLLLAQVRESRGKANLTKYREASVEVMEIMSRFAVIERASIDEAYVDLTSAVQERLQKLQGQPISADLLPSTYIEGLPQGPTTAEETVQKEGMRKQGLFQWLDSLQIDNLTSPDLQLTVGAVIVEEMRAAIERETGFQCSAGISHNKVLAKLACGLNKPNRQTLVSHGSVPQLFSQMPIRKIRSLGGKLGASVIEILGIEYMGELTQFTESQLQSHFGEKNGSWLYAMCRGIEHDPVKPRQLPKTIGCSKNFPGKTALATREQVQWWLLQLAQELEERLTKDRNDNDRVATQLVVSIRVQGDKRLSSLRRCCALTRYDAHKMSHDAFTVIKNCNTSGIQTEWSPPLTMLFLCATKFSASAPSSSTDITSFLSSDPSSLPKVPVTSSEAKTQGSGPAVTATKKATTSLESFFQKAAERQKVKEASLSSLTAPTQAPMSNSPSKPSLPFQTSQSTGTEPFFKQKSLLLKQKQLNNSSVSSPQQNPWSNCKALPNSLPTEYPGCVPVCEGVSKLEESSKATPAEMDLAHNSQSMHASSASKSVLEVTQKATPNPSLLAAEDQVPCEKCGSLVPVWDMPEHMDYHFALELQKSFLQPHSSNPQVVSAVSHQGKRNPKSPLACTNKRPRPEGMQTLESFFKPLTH
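Pol eta (10 nM) was preincubated with compounds for 15 min at room temperature, after which fluorescent replication substrate (50 nM final) was added to start the reaction. Fluorescence was read kinetically at 0 and 10 min.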
Pol kappa inh-1 = blocks human DNA polymerase kappa activity; AID 588579; Potency, µM (titrated, usually from 107 µM), for inactives: at the top dose activity, negative = inhibition, most hits filed as inhibitors; purified Pol kappa, fluorescent DNA synthesis assay, 10 min; 400,000 tested, 0.53% active; Q9UBT6; further: potency means the concentration at half of the fitted maximal effect; on the % scale 0 is the no-effect control and ±100 the full control effect
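10 nM Pol kappa preincubated 15 min at room temperature with compounds, then reaction started with substrate at 50 nM final. Fluorescence read kinetically at 0 and 10 min; buffer-only wells served as negative control.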
Pol iota inh = DNA polymerase iota (human) inhibition | Q9UNA4 | Pol iota fluorescent replication assay, 10 min | Potency, µM (top dose mostly 115 µM), for the others: at the top dose activity, negative = inhibition, actives largely listed as inhibitors | 390,000 tested, 1% active | AID 588590; further: potency means the concentration at half of the fitted maximal effect
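Pol iota at 10 nM preincubated 15 min with compounds at room temperature; reaction started with fluorescent substrate, 50 nM final. Fluorescence read kinetically at 0 and 10 min; buffer-only wells as negative control.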
GALK inh confirm = confirmation of human galactokinase (GALK) inhibitors; shares compounds with Pol eta inh-1; purified GALK, Kinase-Glo ATP depletion luminescence; Potency, µM (series often up to 115 µM), without a hit: top-dose activity, negative = inhibition, usual class: inhibitors; 150 tested, 70% active
GALK redox cs = counter-screen for GALK inhibitors: redox cycling H2O2 generation; shares compounds with Pol eta inh-1; Phenol red-HRP H2O2 redox cycling, absorbance 600 nm; Potency, µM (doses to about 115 µM), for inactives: at the highest dose activity change, negative = H2O2 signal, actives largely listed as inhibitors; 150 tested, 40% active; AID 2035
HEK293 viability = counter-screen for GALK inhibitors: HEK293 cell cytotoxicity; shares compounds with Pol eta inh-1; HEK-293 viability, ATP luminescence (CellTiter-Glo), 24/48 h; Potency, µM (titrated, usually from 46.1 µM), for the others: top-dose activity change, negative = cytotoxicity, most hits filed as inhibitors; 170 tested, 10% active; AID 2547; further: potency means the concentration at half of the fitted maximal effect; on the % scale 0 is the no-effect control and ±100 the full control effect
Pol kappa inh-2 = confirmation of human DNA polymerase kappa inhibitors; purified Pol-kappa, fluorescent strand-displacement substrate; 920 tested, 76% active; shares compounds with Pol eta inh-1; Potency, µM, hits mostly inhibitors; further: potency means the concentration at half of the fitted maximal effect
Pol eta inh-2 = confirmation of human DNA polymerase eta inhibitors. Pol eta primer extension, TAMRA/BHQ fluorescence, 10 min. Potency, µM, hits mostly inhibitors. shares compounds with Pol eta inh-1. 2,600 tested, 64% active; further: potency means the concentration at half of the fitted maximal effect
* hit, by the source's call; i = inactive; ? = inconclusive; . = no result given; [ ] = another dose, or the depositor's remark. In the library only some 2.4% were active in any assay of this set; here they are far more common. The call rests on the fitted dose curve; in most records, active means well fitted curve in the direction sought with a large enough effect; inconclusive means small, poorly fitted or top-dose-only effect, or another doubt; inactive means no such curve, though single readings can be large; an effect the other way counts as inactive or inconclusive.

SMILES	Pol beta inh	FEN1 inhibitor	Tb PGK inh	Pol eta inh-1	Pol kappa inh-1	Pol iota inh	Pol eta inh-2	others
Clc1ccc(Nc2nc(NCc3ccco3)nc3nccnc23)cc1	.	-4.0%	.	.	0.4%	24.9%	.
Cc1ccc(F)c(NC(=O)/C(C#N)=C(\O)c2ccc(C(C)(C)C)cc2)c1	89.1µM*	?	.	79.4µM*	-7.0%	?	.	GALK inh confirm=33.5µM*;GALK redox cs=-20.3%;HEK293 viability=3.6%
COc1ccccc1Nc1c2c(nc3ccc(NC(=O)/C=C/c4cccc(OC)c4OC)cc13)CCCC2	-22.4%	4.1%	-4.2%	7.3%	?	-14.7%	.	Pol kappa inh-2=0.844*
COc1ccc(NC(=O)N/C=C/c2ccco2)cc1	25.1µM*	-25.2%	-10.4%	44.7µM*	?	?	?
Cc1ccc(Cl)cc1NC(=O)Cn1c(=O)n(CCCS(=O)(=O)C2CCCCC2)c(=O)c2ccccc21	0.8%	-9.5%	-4.0%	0.7%	0.0%	3.2%	.
CC(=O)N[C@@H]1C(O[C@H]2O[C@H](C(=O)O)C(O)[C@H](O)[C@H]2O)[C@H](O)[C@@H](CO)O[C@H]1O[C@@H]1C(C(=O)O)O[C@@H](O[C@H]2[C@H](O)[C@@H](CO)OC(O)[C@@H]2NC(C)=O)[C@H](O)[C@H]1O (stereo partly specified)	.	.	.	.	-6.2%[19.4 µM]	.	.
S=C1Cc2ccccc2N1	1.3%	?	?	25.1µM*	-23.4%	10µM*	.	GALK inh confirm=26.6µM*;GALK redox cs=7.49µM*;HEK293 viability=0.2%
CC1CCN(C(=O)c2ccc([N+](=O)[O-])o2)CC1	19.2%	9.4%	4.1%	2.0%	-10.7%	20.2%	.
O=[N+]([O-])c1ccccc1S(=O)(=O)NCc1ccccn1	.	8.8%	.	.	-2.9%	0.4%	.
C[N+]1(CC(=O)c2ccc(I)cc2)CCCc2ccccc21 (stereo unspecified)	.	-10.7%	.	.	-6.9%	1.9%	.
CS(=O)(=O)c1ccc(C(=O)OCC(=O)NCC2CCCO2)cc1[N+](=O)[O-] (stereo unspecified)	.	-4.8%	.	.	-13.4%	-10.0%	.
COc1ccc2nc(Cl)c(C3CC(c4ccco4)=NN3C(=O)CCCC(=O)O)cc2c1 (stereo unspecified)	?	0.0%	-16.9%	35.5µM*	28.2µM*	22.4µM*	75.7*
O=C(O)CN1C(=O)/C(=C\c2cc(Br)ccc2OCc2ccc(F)cc2)SC1=S	39.8µM*	?	-11.8%	39.8µM*	-69.1%	39.8µM*	?
Cc1ccc(C)c(CN2C(=O)c3ccccc3S(=O)(=O)c3ccc(C(=O)N4CCN(c5ccccc5F)CC4)cc32)c1	-1.3%	11.9%	.	.	-8.3%	21.8%	.
COc1ccc(OC)c(S(=O)(=O)NCC(c2cccs2)S(=O)(=O)c2ccc(F)cc2)c1 (stereo unspecified)	1.3%	4.6%	i	-17.9%	-1.5%[60.1 µM]	7.4%	.
O=C1CCCC2=C1C1(CCCCC1)N=C(Nc1nc3ccccc3o1)N2	-22.9%	?	7.1%	-17.2%	-10.1%	1.0%	.	GALK inh confirm=16.8µM*;GALK redox cs=-5.4%;HEK293 viability=-1.6%
Cc1ccccc1OCC(=O)N/N=C/c1sc(=O)n(Cc2cccc(C(=O)O)c2)c1Cl	?	9.3%	-3.5%	?	-17.9%	?	?
O=C1CC(c2ccccc2)CC2=C1C1(CCCC1)N=C(Nc1nc3ccccc3o1)N2 (stereo unspecified)	.	.	.	.	.	.	.	HEK293 viability=-3.4%
O=C(Nc1ccc(Cl)cc1)c1cc2nc(-c3ccc4c(c3)OCO4)cc(C(F)(F)F)n2n1	23.5%	7.0%	-1.8%	-14.4%	10.5%	21.9%	.
Cc1ccc(S(=O)(=O)N2[C@@H](c3ccc(C(C)(C)C)cc3)C(C(=O)O)=CC[C@H]2c2cccc(Cl)c2)cc1	.	-16.6%	-11.5%	89.1µM*	?	?	?	Pol kappa inh-2=67*
NC1CCc2ccccc21 (stereo unspecified)	.	-3.7%	.	.	1.5%	-0.7%	.
COc1ccc(Br)c(/C=N/NC(=O)COc2ccc(-c3ccccc3)cc2)c1	1.7%	-7.8%	7.6%	-6.5%	-2.0%	?	.
COc1ccc(-n2cccc2/C=C2\C(=N)N3N=C(C(C)C)SC3=NC2=O)cc1	1.1%	-27.5%	9.5%	-24.9%	-7.4%	40.0%	.
O=C(COC(=O)Cc1ccc(S(=O)(=O)N2CCOCC2)s1)NCCc1ccccc1	22.4µM*	1.0%	-5.6%	79.4µM*	?	?	?
c1ccc(C[n+]2csc3ccccc32)cc1	-10.1%	1.7%	-2.1%	2.0%	-7.6%	1.6%	.
SMILES	Pol beta inh	FEN1 inhibitor	Tb PGK inh	Pol eta inh-1	Pol kappa inh-1	Pol iota inh	Pol eta inh-2	others
CC1=NN(c2cccc(C(=O)O)c2)C(=O)/C1=C\C=C/c1ccccc1	0.1%	79.4µM*	4.9%	17.8µM*	-14.9%	?	26.9*
N#Cc1c(-c2ccc(Cl)c([N+](=O)[O-])c2)no[n+]1[O-]	.	.	.	.	.	.	75.7*
Cc1ccc(NC(=O)c2cc3c([nH]c2=O)CC(C)(C)CC3=O)cc1	.	-9.2%	.	.	-12.6%	?	.
Nc1ccccc1SC(CC(=O)c1ccccc1)c1ccc([N+](=O)[O-])cc1 (stereo unspecified)	.	.	-8.1%	-6.0%	.	.	.
CC(C)C(CC(=O)NCc1ccco1)c1ccco1 (stereo unspecified)	?	-4.8%	-5.0%	17.8µM*	?	?	?
O=C(CSc1nc2ccc(S(=O)(=O)N3CCOCC3)cc2[nH]1)N1CCOCC1	3.9%	4.0%	-10.0%	10.1%	-9.9%	-13.1%	?	Pol kappa inh-2=29.9*
COc1ccc(-c2nc3ccccn3c2Nc2ccccc2C)cc1	.	-20.8%	.	.	-7.2%	9.8%	.
COC(=O)c1ccccc1NC(=O)CCn1c(=O)c2cccn2c2cccnc21	31.5%	-13.8%	-5.1%	-10.9%	-6.1%	5.3%	.
